# Assay results reported in PubChem BioAssay AID1117319 (Southern Research Institute, 2015).
# Values joined by “and” are separate entries in the source; they are usually repeats but may differ in a detail not shown here. Equal values may be shown once. About 1,500 (0.58%) of roughly 260,000 compounds were called active. Not shown: some 5% with an inconclusive outcome. Not all results are given here. Potency and affinity values are given separately. Values without a mark were called inactive.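 The calls were made as follows: active = inhibition above a set limit at one or more doses, reproduced on every date tested; inconclusive = results disagree between test dates, or hit never tested in dose response; inactive = the rest.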
# Target: Virion infectivity factor (Human immunodeficiency virus type 1 group M subtype B (isolate BH10)) + Virion infectivity factor (Human immunodeficiency virus type 1 group M subtype B (isolate BRU/LAI)) + Virion infectivity factor (Human immunodeficiency virus type 1 group M subtype B (isolate PCV12)) + Virion infectivity factor (Human immunodeficiency virus type 1 group M subtype B (isolate HXB2)) + DNA dC->dU-editing enzyme APOBEC-3G (Homo sapiens) (UniProt P69720+P69721+P69722+P69723+Q9HC16)
# Assay: HIV-1 Vif–A3G interaction blockers – biochemical, TR-FRET, GST-Vif 1-94, biotin-A3G peptide, dose response retest, primary screen (AID 1117319);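 also: Vif residues 1-94 fused to GST binding biotinylated APOBEC3G peptide 110-148; 0% = full assay without inhibitor and 100% = GST in place of GST-Vif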
# Settings: TR-FRET GST-Vif / biotin-A3G peptide binding; stronger effect = higher value
row,SMILES,inhibition
1,CCn1c(O)c(N=Nc2ccc(Cl)c(C(=O)O)c2)c2ccccc21,16%
2,O/N=C/c1nc2cc(Cl)ccc2o1,4.03%
3,CC(=O)N(C1=C(N)C(=O)c2ccccc2C1=O)c1ccccc1,4.9%
4,CC(=O)N(C1=C(N2CCOCC2)C(=O)c2ccccc2C1=O)c1ccc(C(=O)O)cc1,14.4%
5,COC(=O)c1[nH]c2c(c1C)C(=O)CC(c1ccc(OC)c(OC)c1)C2 (centres undefined),-9.19%
6,C=CC[C@@H](CC(=O)N[C@H](CO)Cc1ccccc1)C(=O)N[C@@H](COC(=O)[C@@H](CC=C)CC(=O)OC(C)(C)C)Cc1ccccc1,-0.04%
7,CC1=C(C(=O)Nc2ccc(C)cc2)C(c2ccc(N(C)C)cc2)NC(=O)N1 (centres undefined),-2.24% and 24.2%
8,CC1=C(C(=O)Nc2ccccc2)C(c2ccc(N(C)C)cc2)NC(=O)N1 (centres undefined),8.56%
9,O=C(NC(C(=O)N/N=C/c1cccc2ccccc12)c1n[nH]c(=O)c2ccccc12)c1ccccc1 (centres undefined),4.11%
10,O=[N+]([O-])c1ccc(NN=Cc2ccccc2O)nc1,7.07%
11,O=C(O)Cc1ccccc1C(=O)O,0.17%
12,O=C(O)Cc1c(O)ccc2ccccc12,3.01%
13,O=C(N/N=C1\CCCc2ccccc21)c1cccc([N+](=O)[O-])c1,3.37%
14,COC(=O)CCN(C(=O)c1ccc(N2CCCCC2)c([N+](=O)[O-])c1)c1ccccn1,-7.46%
15,COc1ccc(C(=O)NNC(=O)c2ccc(C)cc2)cc1S(=O)(=O)N1CCCC1,-1.1%
16,CCCCCC(=O)N1C[C@H](n2cc(C3CC3)nn2)[C@@H](O)C[C@@H]1c1ccc(C)cc1,-2.78%
17,COc1ccccc1C(=O)n1nc(-c2ccc(Cl)cc2)nc1N,20.4%
18,COc1ccc(C(=O)n2nc(-c3ccccc3)nc2N)cc1OC,-0.61% and -0.84%
19,Cc1occc1C(=O)N(C)CC1CCCN(CCc2ccccc2F)C1 (centres undefined),7.6%
20,COc1ccc2c(c1)CC/C(=C/c1ccco1)C2=O,26.2%

row,SMILES,inhibition
1,NC(=N\N=Cc1ccco1)/C(N)=N/N=Cc1ccco1,27.4%
2,O/N=C1\CCCC\C1=C/c1ccccc1,5.14%
3,O=C1C(=Cc2ccco2)CCC1=Cc1ccco1,-4.11%
4,O=C1/C(=C/c2ccco2)CCC1C1CCCC1 (centres undefined),25.4%
5,O=C1/C(=C\c2ccccc2)CCC/C1=C/c1ccccc1,-1.78%
6,Cc1ccccc1C(=O)NC1CCS(=O)(=O)C1 (centres undefined),-1.4%
7,CCc1ccc(CN(C)Cc2nc(Cc3ccc(OC)c(OC)c3)no2)nc1,-3.31%
8,COc1ccc(OC)c(NC(=O)CCN2CCN(c3ccccc3F)CC2)c1,25.7%
9,Nc1nc(CN2CCCCCC2)nc(Nc2ccc(F)cc2)n1,-3.7%
10,Cc1ccc(S(=O)(=O)CCC(=O)NC2CCCCC2)cc1,3.12%
11,COc1ccc(S(=O)(=O)CCC(=O)NC2CCCCC2)cc1,23.2%
12,O=C(CCNS(=O)(=O)c1ccc(Br)cc1)NCCc1ccccc1,-1.9%
13,Cc1ccc(CCNC(=O)CCS(=O)(=O)c2ccc(Br)cc2)cc1,28.3%
14,COc1ccc(S(=O)(=O)CCC(=O)NCCc2ccc(S(N)(=O)=O)cc2)cc1,12.3%
15,Cc1ccc(S(=O)(=O)CCC(=O)NCCc2ccccc2)cc1,1.3%
16,CC(NS(=O)(=O)c1ccccc1)C(=O)Nc1ccc2c(c1)OCCO2 (centres undefined),0.08%
17,CC(=O)NCCn1c(SCc2ccccc2F)nc2ccccc2c1=O,-4.55%
18,O=C(CSc1nc2sc3c(c2c(=O)[nH]1)CCC3)NCCO,-6.15%
19,O=C(Cc1ccccc1)Nc1ccccc1C(=O)Nc1ccccc1,9.21%
20,O=C(CC12CC3CC(CC(C3)C1)C2)NCc1ccccc1,0.11%

row,SMILES,inhibition
1,FC(F)(F)c1ccc2c(c1)NCC1CCCN21 (centres undefined),32.5%
2,O=C1Nc2ccccc2N2CCCC12 (centres undefined),-3.06%
3,COc1ccc(CNC(=O)C(C)N(C)Cc2cccc(F)c2)cc1 (centres undefined),-5.46%
4,CCNc1ccc(C(=O)NN=C2CCCC2)cc1[N+](=O)[O-],4.6%
5,Cc1ccc(C)c(NC(=O)CSc2nc3[nH]ncc3c(=O)[nH]2)c1,8.18%
6,COc1cc(OC)c(-c2noc(C(=O)OC(C)(C)C)c2C(=O)OC(C)(C)C)c(OC)c1,-1.31%
7,COc1cccc(/C=C2/C(=O)NN(c3ccccc3)C2=O)c1,0.84%
8,COc1ccccc1N1C(=O)S/C(=C\c2ccc(C)s2)C1=O,-7.12%
9,O=C(/C=C/c1ccc([N+](=O)[O-])s1)N1CCN(c2ccccc2)CC1,2.14%
10,O=C1N/C(=C/c2ccc(Br)s2)C(=O)N1c1ccccc1,-0.93%
11,Cc1ccc(N2NC(=O)/C(=C\c3cc4c(cc3[N+](=O)[O-])OCO4)C2=O)cc1C,27.7%
12,COc1ccccc1NC(=O)C(=O)N/N=C/c1ccc([N+](=O)[O-])s1,-6.16%
13,COc1cccc(N2C(=O)/C(=C\c3cccs3)NC2=S)c1,7.97%
14,O=C1NC(=S)N/C1=C/c1cc2c(cc1[N+](=O)[O-])OCO2,-9.06%
15,CCOC(=O)C1=C(CC)Nc2ccccc2N=C1NC(=O)c1ccc(S(=O)(=O)N2CCOCC2)cc1,-4.07%
16,O=c1nc2n(c3ccc([N+](=O)[O-])cc13)CCCCC2,-7.12%
17,CCOC(=O)N1CCC(NC(=O)c2cc(S(=O)(=O)N3CCc4ccccc43)cn2C)CC1,-4.57%
18,CCOC(=O)C1=C(C)N(C[C@@H]2CC[C@@H](Cc3ccc(-c4ccccc4)cc3)O2)C(=O)NC1c1ccc(SCc2ccco2)c([N+](=O)[O-])c1 (some centres undefined),30.7%
19,Cc1nc2c(s1)sc1ccccc12,-4.72%
